# Screening results (PubChem BioAssay)
# Mito fusion act = blocks mitochondrial division or promotes mitochondrial fusion; S. cerevisiae fusion-defective mutant growth rescue, CellTiterGlo 48 h; Potency, µM (series often up to 46.1 µM), inactives show at the top dose growth rescue (activation), most hits filed as activators; actives 0.23% (n = 320,000); further: % of control where 0% means no effect; nearly all actives have a fitted effect of over 45% in size
#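 Compounds are tested for their ability to restore growth of mitochondrial fusion-defective yeast strains at non-permissive 37C in YPEG medium over 48 hours. Viability is quantified by luciferase luminescence.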
# ERG Ets-DNA blk = blocks human ERG Ets domain binding to DNA; actives 0.028% (n = 370,000); fluorescence polarization, His-ERG Ets domain / labelled DNA; AID 624246; P11308; Potency, µM (series often up to 76.9 µM), without a hit: at the highest dose FP activity, negative = inhibition, hits mostly inhibitors; active means well fitted inhibition curve with a large enough effect in the polarisation, with a control signal flat; inconclusive means small, poorly fitted or top-dose-only effect, or effect the other way, or a change in a side signal; inactive means no such curve, though single readings can be large or run the other way; the % refers to the polarisation;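 further: polarization taken with two DNA probes labelled with fluorescein and Texas red; % of control where 0% means no effect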
# Target sequence (P11308 whole entry, looked up, the tested form may be a part): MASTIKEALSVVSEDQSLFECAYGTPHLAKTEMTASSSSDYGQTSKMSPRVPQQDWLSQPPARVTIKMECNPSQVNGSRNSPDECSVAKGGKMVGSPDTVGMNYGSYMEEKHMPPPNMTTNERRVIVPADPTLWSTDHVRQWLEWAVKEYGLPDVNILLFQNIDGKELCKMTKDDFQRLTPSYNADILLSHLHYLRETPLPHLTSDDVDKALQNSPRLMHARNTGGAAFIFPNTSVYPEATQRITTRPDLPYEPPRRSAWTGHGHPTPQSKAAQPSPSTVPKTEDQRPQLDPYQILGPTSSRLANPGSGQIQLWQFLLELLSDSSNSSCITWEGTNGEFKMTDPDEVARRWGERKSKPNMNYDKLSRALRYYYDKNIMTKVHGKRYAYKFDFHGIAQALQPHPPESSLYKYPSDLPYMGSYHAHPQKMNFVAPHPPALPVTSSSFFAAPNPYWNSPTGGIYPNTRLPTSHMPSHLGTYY
#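 His-tagged ERG Ets domain (1 uM in the protein solution; 300mM KCl, 50mM Tris-HCl, 1mM EDTA, 1mM DTT, pH 7.5) received compound, then a probe mix of 5 nM fluorescein-DNA and 100nM Texas-615-DNA. Fluorescence polarization was read for both dyes.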
# BRCA1 expr up = increases BRCA1 expression; MCF7-BRCA1-FFLuc reporter, luminescence, 48 h; response scale: scaled: vehicle 0%, 10 µM genistein 100%; Potency, µM (top dose mostly 46.1 µM), without a hit: top-dose activation, most hits filed as activators; actives 1.1% (n = 380,000); AID 624202; further: nearly all actives have a fitted effect of over 80% in size
#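 MCF7-BRCA1-FFLuc cells, 2000/well in phenol-red-free MEM, attached 2 h then treated 48 h at 37 C. Luciferase luminescence read 15 min after reagent; normalized to genistein maximum activation (10microM) and DMSO, concentration-response fitted.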
# B2AR arrestin = agonists driving beta-arrestin recruitment to human beta2-adrenergic receptor; P07550; beta-arrestin recruitment to beta2AR, cell-based reporter; Potency, µM (highest dose often 46.1 µM), for inactives: top-dose activation, most hits filed as activators; actives 0.02% (n = 330,000); AID 492947;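 further: 0% = DMSO controls and full agonism = EC100 isoproterenol or metaproterenol; nearly all actives have a fitted effect of over 65% in size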
# * = called active by the depositor; u = inconclusive; x = no result given. An excerpt weighted towards active compounds, which were near 1.2% of everything screened. Unless noted, the call rests on the fitted dose curve; in most records, active means well fitted curve in the direction sought with a large enough effect; inconclusive means small, poorly fitted or top-dose-only effect, or another doubt; inactive means no such curve, though single readings can be large; an effect the other way counts as inactive or inconclusive. Potency means the concentration at half of the fitted maximal effect.
SMILES,Mito fusion act,ERG Ets-DNA blk,BRCA1 expr up,B2AR arrestin
Cc1cccc(NC(=O)c2cnn3ccccc23)c1C,3%,-1%,13µM*,2%
COc1ccc(Br)cc1C(=O)Nc1cccc(NC(=O)c2ccco2)c1,u,6%,-52%,0%
CC(=O)Nc1cccc(OCC(=O)Nc2sccc2C(N)=O)c1,-1%,-6%,4µM*,0%
CCN1CCN(C(=O)c2ccc(CSc3ccc(C)cc3)cc2)CC1,-19%,x,4%,0%
CC(C)CCNC(=O)c1cc(-c2cccnc2)nc2ccc(S(=O)(=O)N3CCC(C)CC3)cc12,x,-3%,x,x
Cc1ccc(OCC(=O)Nc2ccc(F)cc2)c([N+](=O)[O-])n1,1%,0%,82%,0%
Cc1ccc(CN2C(=O)C(Cc3ccccc3)Nc3ncnc(N4CCN(c5ccccc5)CC4)c32)cc1 (stereo not drawn),11µM*,4%,-3%,0%
O=C(Nc1c(Cl)cc([N+](=O)[O-])cc1Cl)c1cc(Cl)ccc1O,x,x,-32%,x
COc1ccc(NC(=S)N2CCC(c3ccccc3)C2)cc1 (stereo not drawn),-23%,-4%,2.8µM*,-1%
CCOc1ccc(C2C(C(=O)Nc3ccccc3)=C(C)Nc3nc(-c4ccccc4Cl)nn32)cc1OC (stereo not drawn),x,-2%,x,x
CCCCOC(=O)c1ccc(NC(=O)c2c(Cl)ccc(Cl)c2OC)cc1,16µM*,3%,-9%,-1%
Cc1ccc(C(=O)Nn2cnc3ccccc3c2=O)cc1C,12%,12%,8.9µM*,0%
O=C(NCc1cccs1)Nc1ccc2c(c1)OCO2,-5%,1%,10µM*,0%
COC(=O)Cc1c(OC)ccn(CCc2c[nH]c3ccccc23)c1=O,3%,2%,2.2µM*,0%
Cc1ccc(CSc2nnc(SCC(=O)N/N=C/c3c(C)nn(-c4ccccc4)c3C)s2)cc1,26%,8%,34%,0%
O=C(CSc1nnc2ccccn12)Nc1cccc(-c2nc3ccccc3s2)c1,-1%,3%,5µM*,0%
Cc1ccc(NC(=O)CCCSc2nc3ccccc3[nH]2)cc1,-1%,-24%,-6%,0%
COc1ccc(C2CC(c3cccs3)=NN2C(=O)c2ccc(Br)o2)cc1 (stereo not drawn),18µM*,-2%,-34%,10%
COc1cc(OC)cc(C(=O)N=c2sc3ccccc3n2C)c1,-7%,10%,u,0%
COc1ccc(Cl)cc1NC(=O)CSc1ccc(-c2sc(C)nc2C)nn1,x,2%,x,x
Oc1c(CNc2ccccc2)cc(COCc2ccccc2)c2cccnc12,4%,x,-46%,u
CCc1ccc(N=c2c([N+](=O)[O-])nn(-c3ccccc3)n2O)cc1,18µM*,4%,-3%,0%
COC(=O)c1sc2nc3c(cc2c1N)CCCC3,u,5%,u,-1%
Cc1c(CCNC(=O)c2c(F)cccc2F)sc2nc(-c3ccc(F)cc3)nn12,x,-9%,x,x
Cc1ccc(NC(=O)c2ccc(-n3nncc3-c3ccccc3)cc2)cc1,x,x,0%,x
SMILES,Mito fusion act,ERG Ets-DNA blk,BRCA1 expr up,B2AR arrestin
CCSc1nc2ccccc2n1CCOc1ccccc1,23%,8%,14µM*,-1%
O=C1OC(c2ccccc2)=CC1=Cc1ccccc1O,x,x,2%,x
COCCn1c(C)cc(C(=O)COC(=O)c2ccc(S(=O)(=O)N(C)C)cc2)c1C,x,-1%,1%,-1%
CCOc1ccc(-c2ccc(SCc3ccccn3)nn2)cc1,1%,-3%,4.5µM*,0%
CCOC(=O)N/N=C\c1ccccc1OC/C=C/c1ccccc1,0%,-2%,4µM*,6%
CC(CN1CCCCC1)OC(=O)c1ccc2c(c1)OCCO2 (stereo not drawn),9%,10%,31%,0%
CNc1nnc(CSc2nc3ccccc3s2)s1,7%,-6%,11µM*,3%
CCN1C(C(=O)c2ccccc2)=C(OC(=O)c2ccccc2OC)c2ccccc2S1(=O)=O,x,3%,x,x
CC(C)N1CN=C(Nc2nc3ccccc3o2)NC1,-4%,0%,u,0%
Cc1cc(/C=C2/C(=O)N(C)C(=S)N2C)c(C)n1C1CC1,11%,39%,11µM*,-3%
